Experimental data published in PubChem BioAssay AID2006 (Sanford-Burnham Center for Chemical Genomics, 2009).
Hit rate of the full screen: of about 290,000 compounds, about 1,000 (0.34%) were called active. Rule as the data show it: active = inhibition above about 50% (passing the limit was not always enough); inconclusive = no clear call, values can overlap the other calls. What follows is part of a selection rich in actives, with near analogues and random picks from the rest.

Target: SUMO-conjugating enzyme UBC9 (Homo sapiens) (UniProt P63279)
Sequence (P63279 whole entry, looked up): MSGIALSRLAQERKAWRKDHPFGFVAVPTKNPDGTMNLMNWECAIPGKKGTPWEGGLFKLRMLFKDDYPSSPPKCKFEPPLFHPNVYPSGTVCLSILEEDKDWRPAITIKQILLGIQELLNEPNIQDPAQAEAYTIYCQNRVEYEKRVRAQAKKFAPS
Test: blockers of SAE1/SAE2–UBC9 SUMO transfer – biochemical, HTRF, uHTS, primary screen (AID 2006)
Settings: HTRF SUMOylation assay, SAE1/SAE2 + UBC9, in vitro, at 35 µM, stronger effect = higher value

Compound | inhibition | inhibition (average of repeat tests) [%]
COC(=O)CNC(=O)c1cc(-c2ccncc2)nc2ccccc12 | 0.8% (inactive) | 
CN(C(=O)COC(=O)c1nc(Cl)ccc1Cl)C1CCS(=O)(=O)C1 (configuration not stated) | -3.6% (inactive) | 
CCCN1CC=C2C(C#N)=C(N)C(C#N)(C#N)C(c3cc(OC)ccc3OC)C2C1 (configuration not stated) | 34.3% (inactive) | 
CC(=O)Nc1ccc(-c2cn3cccnc3n2)cc1 | 55.4% (active) | 53.3
Cc1ccc(CNC(=O)Cc2cn(C)c3ccccc23)cc1 | -1.9% (inactive) | 
CCCCCC(=O)Nc1ccc(S(=O)(=O)Nc2ccc(Cl)nn2)cc1 | 2.3% (inactive) | 
Cc1ccc(-c2nc(SCC(=O)Nc3ccccc3OC(F)F)c3c(C)c(C(=O)O)sc3n2)cc1 | 77.1% (active) | 
CCc1c(C)nc(N)n2c(SCC(=O)NC3CCCCC3)nnc12 | -11.4% (inactive) | 
O=[N+]([O-])/C=C/c1ccc2c(ccn2Cc2ccccc2)c1 | 19.7% (inactive) | 
Cc1[nH]c2c(C(=O)N3CCCC(CCC(=O)NCc4ccccc4F)C3)cccc2c1C (configuration not stated) | -0.7% (inactive) | 
CC(C)(C)c1ccc(NC(=O)NCc2ccco2)cc1 | -11.5% (inactive) | 
Cc1ccc(-n2ncc(C(=O)NC3CC3)c2C2CCN(C(=O)OC(C)(C)C)CC2)c(C)c1 | -2.6% (inactive) | 
Cc1ccc(C2Nc3cccc4cccc(c34)N2)cc1 | 8.5% (inactive) | 
Oc1c(Cl)cc(Cl)c(Cl)c1Cc1c(O)c(Cl)cc(Cl)c1Cl | 71.9% (active) | 
CN1CCC(=O)N([C@H](CO)Cc2ccccc2)CC1 | 13% (inactive) | 
N#CC1(NC(=O)COC(=O)CCN=C2NS(=O)(=O)c3ccccc32)CCCCC1 | 2.6% (inactive) | 
CCOc1ccc(OCc2ccc(C(=O)N(C)c3ccccc3)o2)cc1 | 5% (inactive) | 
Cc1cc(OC(C)C(=O)NC2CC(C)(C)NC(C)(C)C2)c2c(C)cc(=O)oc2c1 (configuration not stated) | 33.5% (inactive) | 
Cc1ccc2nc(-c3ccncc3)cc(C(=O)Nc3ccncc3)c2c1 | -4.4% (inactive) | 
O=C(Nc1ccc2nccnc2c1)c1ccco1 | 28.4% (inactive) | 
Cc1nc2c(c(=O)n1Cc1ccco1)c1nc3ccccc3nc1n2Cc1ccccc1 | 31.7% (inactive) | 

Compound | inhibition | inhibition (average of repeat tests) [%]
O=[N+]([O-])c1cc(S(=O)(=O)Nc2cccc(Cl)c2)ccc1N=Nc1c(O)[nH]c2ccccc12 | 67.7% (active) | 
O=[N+]([O-])c1cc(Cl)cc(/C=N/NC(=S)Nc2cc(S(=O)(=O)N3CCOCC3)ccc2Cl)c1O | 99.5% (active) | 
Cc1ccc(/C=C/C(=O)Nc2ccc([N+](=O)[O-])c(NC(=O)/C=C/c3ccc(C)o3)c2)o1 | 74.6% (active) | 
COc1ccc(Cc2n[nH]c(=S)n2NC(=O)Nc2ccc(C)cc2)cc1 | 68.1% (active) | 49.6
COc1ccccc1NC(=O)C1CCCN1S(=O)(=O)c1ccc(Cl)cc1 (configuration not stated) | -4.9% (inactive) | 
COc1ccc(S(=O)(=O)Nc2ccc(O)c(Sc3nc4ccccc4s3)c2)cc1 | -0.5% (inactive) | 
COc1cccc(-n2c(=S)sc3c(=O)n(-c4ccccc4C)c(SCC(=O)O)nc32)c1 | 6.2% (inactive) | 
O=C(CN1CCN(C(=S)NC2CCCC2)CC1)Nc1ccc(Oc2ccccc2)cc1 | -21.3% (inactive) | 
COc1cccc(C(=O)c2cc3ccc(O)cc3oc2=O)c1 | 16.5% (inactive) | 
CN(C)S(=O)(=O)c1cccc(-c2nn(-c3ccccc3)cc2/C=C2\SC(=S)N(CC(=O)O)C2=O)c1 | 37.3% (inactive) | 
CCOC(=O)c1ccc[n+](CC(=O)Nc2ccccc2OC(F)F)c1 | -3.9% (inactive) | 
CC(C)(C)c1ccc(C(=O)NCCn2c(N)c(C#N)c3nc4ccccc4nc32)cc1 | 27.7% (inactive) | 
O=C(Nc1ccc(S(=O)(=O)Nc2nccs2)cc1)c1cc(=O)[nH]c2ccccc12 | 30.5% (inactive) | 
O=C(O)c1cccc(S(=O)(=O)Nc2ccc(O)cc2Sc2nc3ccccc3s2)c1 | -14.5% (inactive) | 
CC(=O)N1CCC(N(C(=O)Nc2ccc(Cl)cc2)C(C)C)CC1 | 13.1% (inactive) | 
O=c1oc2ccccc2cc1-c1csc(Nc2ccc(O)cc2)n1 | 7.7% (inactive) | 
Cc1ccc(NC(=O)C2CCCN2S(=O)(=O)c2cccc3cccnc23)c(C)c1 (configuration not stated) | 4.8% (inactive) | 
C/C(=C/c1ccccc1)C(=O)N1CCN(c2ccccc2)CC1 | 16.7% (inactive) | 
CCOC(=O)C1=C(c2ccc(OC)cc2)C(=O)c2ccccc2C1=O | 5.9% (inactive) | 
COc1ccc(-c2nn(-c3ccccc3)cc2/C=C2/SC(=S)N(CCCC(=O)O)C2=O)c(C)c1 | 44.1% (inactive) | 
CC(C)c1nc(CNC(=O)CC2C(=O)NCCN2Cc2cccc(F)c2F)cs1 (configuration not stated) | -7.6% (inactive) | 

Compound | inhibition | inhibition (average of repeat tests) [%]
O=C(O)c1ccc(Cn2c(=S)[nH]c3cc(Cl)ccc3c2=O)cc1 | 1.5% (inactive) | 
Oc1ccccc1C1=NN(c2ccccc2)C(c2ccccc2)C1 (configuration not stated) | 11% (inactive) | 
COC(=O)C1=C(C)NC(=O)CC1c1ccccc1OC (configuration not stated) | 10.4% (inactive) | 
O=C(NCCCn1ccnc1)C1CCCN(S(=O)(=O)c2cc(Cl)ccc2Cl)C1 (configuration not stated) | -5.4% (inactive) | 
CCOC(=O)c1c(-c2ccccc2)oc2cc(Br)c(O)c(C=O)c12 | -19% (inactive) | 
CCCC(=O)Nc1cccc(-c2cn3ccsc3n2)c1 | -25.1% (inactive) | 
CNC(=S)N/N=C/c1ccc(OCc2ccccc2)c(Br)c1 | 11.3% (inactive) | 
CCOC(=O)C1CCN(S(=O)(=O)c2ccc3c(c2)N(C)C(=O)CC(=O)N3C)CC1 | 10.1% (inactive) | 
O=C(O)c1ccccc1NC(=O)c1ccccc1-c1ccccc1C(=O)O | 9% (inactive) | 
COCCN(CCOC)S(=O)(=O)c1ccc(C(=O)Nc2nc3c(s2)CCc2ccccc2-3)cc1 | 67% (active) | 53
COc1c(O)ccc2c1CN1CCc3cc4c(cc3C1C2)OCO4 (configuration not stated) | 12.8% (inactive) | 
Cc1cc(C(F)F)nn1CC(=O)NC1CCCCCC1 | 2.2% (inactive) | 
CCCCCC(=O)Nc1ccc(-c2cn3cccnc3n2)cc1 | 50.5% (active) | 60.8
Oc1ccc(CNc2ccccc2O)cc1 | 2.9% (inactive) | 
Cc1ccc(NS(=O)(=O)c2ccc3c(c2)n(C)c(=O)c(=O)n3C)c(C)c1 | 9% (inactive) | 
CN(C(=O)COC(=O)c1cc(-c2ccco2)nc2ccccc12)C1CCS(=O)(=O)C1 (configuration not stated) | 51.3% (active) | 
CC(C)(C)C(=O)Nc1ccc(-c2cn3cccnc3n2)cc1 | 37.2% (inactive) | 
Cc1ccc(NC(=O)CN2CCc3ccccc3C2)cc1C | -5.2% (inactive) | 
Cc1sc2ncn(CC(=O)NCCN(C)C)c(=O)c2c1S(=O)(=O)N1CCC(C)CC1 | -5.2% (inactive) | 
NS(=O)(=O)c1ccc(CNC(=O)c2cccc(Oc3ccccc3)c2)cc1 | -2.7% (inactive) | 
COc1ccc(CN2CCOC2=O)cc1OC | -0.8% (inactive) | 
